{"source": "PubChem BioAssay (Tox21)", "note": "Inconclusive results are not listed. Active and inactive are the calls of the source. Calls come from the whole dose curve. % is set by controls: 0 for no effect and ±100 for the full control effect; potency is the fitted concentration of half-maximal effect."}
{"target": "Beta-2 adrenergic receptor (Homo sapiens) (UniProt P07550)", "sequence (P07550 whole entry, looked up)": "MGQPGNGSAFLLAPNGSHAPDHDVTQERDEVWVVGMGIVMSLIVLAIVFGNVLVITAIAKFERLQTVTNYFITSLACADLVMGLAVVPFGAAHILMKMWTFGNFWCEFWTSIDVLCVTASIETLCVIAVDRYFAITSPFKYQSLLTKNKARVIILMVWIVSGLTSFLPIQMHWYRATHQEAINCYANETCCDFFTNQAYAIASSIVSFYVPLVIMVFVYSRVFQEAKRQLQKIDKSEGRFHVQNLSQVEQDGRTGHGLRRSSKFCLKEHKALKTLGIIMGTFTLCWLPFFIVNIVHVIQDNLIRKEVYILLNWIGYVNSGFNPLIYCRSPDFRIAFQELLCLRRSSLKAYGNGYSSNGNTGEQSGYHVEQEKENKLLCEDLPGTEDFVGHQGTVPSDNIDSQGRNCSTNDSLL", "test": "Adrenergic beta2 receptor (ADRB2) small molecule antagonists, cell-based qHTS assay (AID 1963592); note: nearly all actives have a fitted effect of over 50% in size", "settings": "CHO-ADRB2 cells, isoproterenol-stimulated cAMP HTRF ratio, 0.5 h; series mostly up to 92.4 µM; activity change, negative = inhibition: at the top concentration", "method_in_brief": "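Assay format: CHO-ADRB2 cells, 18-20hr seeding at 37C/5% CO2, then compound plus 1nM isoproterenol agonist mix for 0.5hr RT. Homogeneous time-resolved fluorescence cAMP detection after 1hr, expressed as 665/615 nm ratio.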"}
{"smiles": "CN(CCCN1c2ccccc2CCc2ccccc21)CC(=O)c1ccc(Cl)cc1", "activity change, negative = inhibition": "-24.1% [at 42.5 µM] (inactive)"}
{"smiles": "CC(CO)(CO)CO", "activity change, negative = inhibition": "0.694% (inactive)"}
{"smiles": "CC(C)(C)c1ccc(C(=O)O)cc1", "activity change, negative = inhibition": "-0.784% (inactive)"}
{"smiles": "C/C=C1\\[C@H]2C=C(C)C[C@]1(N)c1ccc(=O)[nH]c1C2", "activity change, negative = inhibition": "0.323% [at 42.5 µM] (inactive)"}
{"smiles": "CCN1/C(=C/C=C/c2sc3ccccc3[n+]2CC)Sc2ccccc21", "Potency": "5.8 µM (active)"}
{"smiles": "CCCC(=O)OC", "activity change, negative = inhibition": "2.07% (inactive)"}
{"smiles": "C/C=C/C=C/CO", "activity change, negative = inhibition": "-0.151% (inactive)"}
{"smiles": "CN(C)CCCN1c2ccccc2Sc2ccc(Cl)cc21", "activity change, negative = inhibition": "-6.82% [at 42.5 µM] (inactive)"}
{"smiles": "Cc1ccc(O)c2ncccc12", "activity change, negative = inhibition": "12.4% [at 42.5 µM] (inactive)"}
{"smiles": "CCCCN1C(=O)[C@@H]([C@H](O)C2CCCCC2)NC(=O)C12CCN(Cc1ccc(Oc3ccc(C(=O)O)cc3)cc1)CC2", "activity change, negative = inhibition": "-0.484% (inactive)"}
{"smiles": "O=C(O)Cc1ccc(Cl)cc1Cl", "activity change, negative = inhibition": "-7.65% (inactive)"}
{"smiles": "CCN(CC)CCOC(=O)C(c1ccccc1)C1CCCCC1", "note": "(stereo unspecified)", "activity change, negative = inhibition": "0.829% [at 42.5 µM] (inactive)"}
{"smiles": "CC1=CC(=C(c2ccc(N)cc2)c2ccc(N)cc2)C=CC1=N", "activity change, negative = inhibition": "-4.98% [at 8.39 µM] (inactive)"}
{"smiles": "CC(=O)OCC(C)OC(C)=O", "note": "(stereo unspecified)", "activity change, negative = inhibition": "-4.13% (inactive)"}
{"smiles": "O=[N+]([O-])c1cccc(C(F)(F)F)c1", "activity change, negative = inhibition": "-6.65% (inactive)"}
{"smiles": "CC1(C)[C@@H](O)CC[C@]2(C)[C@H]3C(=O)C=C4[C@@H]5C[C@@](C)(C(=O)O)CC[C@]5(C)CC[C@@]4(C)[C@]3(C)CC[C@@H]12", "activity change, negative = inhibition": "-7.79% (inactive)"}
{"smiles": "O=C(/C=C/c1ccccc1)OCCc1ccccc1", "activity change, negative = inhibition": "3.36% (inactive)"}
{"smiles": "CCOC(=O)CC(=O)C(=O)OCC", "activity change, negative = inhibition": "-1.69% (inactive)"}
{"smiles": "O=C(O)Cc1cc(I)c(Oc2ccc(O)c(I)c2)c(I)c1", "activity change, negative = inhibition": "-8.83% (inactive)"}
{"smiles": "CC(C)C(O)(c1ccc(OC(F)(F)F)cc1)c1cncnc1", "note": "(stereo unspecified)", "activity change, negative = inhibition": "-20.7% (inactive)"}
{"smiles": "O=Cc1ccc(O)c(O)c1O", "activity change, negative = inhibition": "11.7% [at 42.5 µM] (inactive)"}
{"smiles": "C=CCCCCCCC=C", "activity change, negative = inhibition": "9.26% (inactive)"}
{"smiles": "CC/C=C1/OC(=O)c2ccccc21", "activity change, negative = inhibition": "-8.71% (inactive)"}
{"smiles": "Cc1cccc(Nc2ccccc2)c1", "activity change, negative = inhibition": "-7.32% (inactive)"}
{"smiles": "Cc1ccc([N+](=O)[O-])c(N)c1", "activity change, negative = inhibition": "0.436% (inactive)"}
{"smiles": "CC(=O)[O][Al]", "activity change, negative = inhibition": "12.1% (inactive)"}
{"smiles": "c1ccc2c(c1)ccc1c3ccccc3ccc21", "activity change, negative = inhibition": "-20.2% [at 42.5 µM] (inactive)"}
{"smiles": "CCc1ccc2c(c1)C(=O)c1ccccc1C2=O", "activity change, negative = inhibition": "-9.97% (inactive)"}
{"smiles": "CC(C)(C)c1cc(CO)cc(C(C)(C)C)c1O", "activity change, negative = inhibition": "-18.4% (inactive)"}
{"smiles": "CCCCOC(=O)CO", "activity change, negative = inhibition": "0.431% (inactive)"}
{"smiles": "CCCCCCOC(=O)c1ccccc1", "activity change, negative = inhibition": "-0.503% (inactive)"}
{"smiles": "CC(C)c1ccccc1", "activity change, negative = inhibition": "-15.9% (inactive)"}
{"smiles": "CCN(Cc1cccc(S(=O)(=O)O)c1)c1ccc(C(=C2C=CC(=[N+](CC)Cc3cccc(S(=O)(=O)[O-])c3)C=C2)c2ccccc2)cc1", "activity change, negative = inhibition": "-7.8% [at 42.5 µM] (inactive)"}
{"smiles": "On1ccccc1=S", "activity change, negative = inhibition": "3.18% (inactive)"}
{"smiles": "N#CCCCC(C#N)CCC#N", "note": "(stereo unspecified)", "activity change, negative = inhibition": "-3.68% (inactive)"}
{"smiles": "O=C(c1ccccc1)C1CCCCC1", "activity change, negative = inhibition": "0.779% (inactive)"}
